Assay outcomes as filed in PubChem BioAssay.
TDP1 cell CPT = growth inhibition of DT40 Tdp1-/-;hTDP1 cells with camptothecin (screen for TDP1 inhibitors); 12% of 420,000 active; AID 686979; Potency, µM (series often up to 46.2 µM), for inactives: top-dose activity change, negative = growth inhibition, usual class: inhibitors; chicken DT40 Tdp1-/-;hTDP1 cells + 20 nM CPT, ATP luminescence, 48 h; also: potency is read from the fitted curve at half-maximal effect; nearly all actives have a fitted effect of over 55% in size
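Chicken DT40 Tdp1-/- cells stably complemented with human TDP1 were seeded at 400 cells/well in medium containing 20 nM camptothecin, exposed to pin-transferred compounds, and grown at 37 °C for at least 48 hr. Viability was read as ATP luminescence.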
IL1B secr inh = blocks inflammasome-driven IL-1 beta release | activity change, % at 57.5 µM | AID 743279 | THP-1 LPS/ATP IL-1B secretion, AlphaLISA, 16 h; stronger effect = lower value | 4.7% of 360,000 active; in the data active = activity change below about -50%; inconclusive = mostly about -30% to -49%
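THP-1 cells pretreated 1 hr with compounds (up to 57.5 uM final), then stimulated with LPS (250 ng/mL final) plus ATP (1.25 mM final); secreted IL-1B measured by AlphaLISA after 16 hr, decreased signal indicating inhibition.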
TDP1 cell noCPT = qHTS for Inhibitors of human tyrosyl-DNA phosphodiesterase 1 (TDP1): qHTS in cells in absence of CPT. Potency, µM (highest dose often 46.2 µM), without a hit: at the highest dose activity change, negative = growth inhibition, actives largely listed as inhibitors. DT40 Tdp1-/- hTDP1 cells, no CPT, ATP luminescence, 48 h. 15% of 420,000 active. AID 686978, 2013; also: potency is read from the fitted curve at half-maximal effect; nearly all actives have a fitted effect of over 55% in size
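A cellular qHTS used chicken DT40 cells lacking endogenous Tdp1 but carrying stably transfected human TDP1. Compounds were applied without camptothecin, and cell growth kinetics were judged by ATP-dependent luminescence after ≥48 hr.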
HT1080 IDH1KD tx = HT-1080 IDH1 knockdown cell toxicity (counter line); 2% of 360,000 active; Potency, µM (top dose mostly 46.1 µM), for inactives: top-dose activity, negative = toxicity, most hits filed as cytotoxic; AID 686971; HT-1080 IDH1 knockdown viability, ATP luminescence, 48 h;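 also: potency is read from the fitted curve at half-maximal effect; 0% = DMSO wells and -100% = cell-free medium wells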
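% activity derives from luminescence (CellTiter-Glo), normalised to DMSO and no-cell wells. HT-1080-IDH1KD cells, 750/well, had 48 h compound exposure at 37 °C.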
HT1080-NT tox = kills 2HG-producing HT-1080-NT fibrosarcoma cells. Potency, µM (top dose mostly 46.1 µM), for the others: at the top dose activity, negative = less viability, hits mostly cytotoxic. HT-1080-NT fibrosarcoma viability, CellTiter-Glo ATP luminescence, 48 h. 1.6% of 360,000 active;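 also: NT is the 2HG producing partner of a matched IDH1 knockdown line; potency is read from the fitted curve at half-maximal effect; 0% = DMSO-treated cells and -100% = media-only wells without cells; nearly all actives have a fitted effect of over 55% in size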
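Viability by CellTiter-Glo luminescence after 48 h compound exposure at 37C of HT-1080-NT cells (750/well, RPMI, 5% FBS). % activity scaled between DMSO wells and medium-only wells, then curve-fitted and categorized by curve class.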
Numbers without * were called inactive; u = inconclusive; x = not tested or not shown; [ ] = remark or other dose. Shown are actives, neighbours in structure and some others; about 19% of the full set was active somewhere. Unless noted, calls follow the shape of the dose curve; as a rule, active = well fitted curve in the direction sought with a large enough effect; inconclusive = small, poorly fitted or top-dose-only effect, or another doubt; inactive = no such curve, though single readings can be large; an effect the other way counts as inactive or inconclusive. Unless noted, % is scaled to controls: 0 for no effect and ±100 for the full control effect.

SMILES	TDP1 cell CPT	IL1B secr inh	TDP1 cell noCPT	HT1080 IDH1KD tx	HT1080-NT tox
Cc1ccc(C)c(S(=O)(=O)NCCCc2ccccc2)c1	32%	-57*	-15%	-14%	-10%
COc1cc(NC(=O)C(C)Oc2ccccc2)ccc1NC(=O)COc1ccccc1 (stereo not drawn)	u	-26	u	3%	6%
CCC[C@@H](CN[C@@H](CNC)[C@H](C)CC)NCC1CCC(C(C)(C)C)CC1 (stereo partly drawn)	1µM*	-53*	0.65µM*	u	u
Cc1ccc(NC(=O)C2CCCN(C(=O)NCc3ccccc3)C2)c(C)c1 (stereo not drawn)	3%	37	-14%	-3%	-3%
CSc1ccccc1NC(=O)COC(=O)CCc1ccccc1	24%	15	-10%	27%	17%
CS(=O)(=O)NNC(=O)C1Cc2c(ccc3ccccc23)O1 (stereo not drawn)	-12%	38	-5%	0%	0%
C[C@H](CO)N1C[C@H](C)[C@@H](CN(C)Cc2ccc(-c3ccccc3)cc2)Oc2c(NS(=O)(=O)c3ccccc3)cccc2C1=O	21µM*	u	18µM*	-9%	-12%
COc1ccc(N2C(=O)CCC2=O)c(OC)c1	0%	2	26%	-9%	16%
NC(=O)c1c(-c2ccccc2)oc2ccc(O)cc12	-23%	0	-14%	6%	-5%
Cc1ccc(SCC(=O)Nc2ccc(S(=O)(=O)Nc3nccs3)cc2)cc1	u	-11	3.7µM*	3%	3%
COc1ccc(C(C)C)cc1S(=O)(=O)n1ccnc1C	5%	0	-6%	-2%	12%
CC(C)C(=O)N1CCN(c2nc(-c3ccc(Cl)cc3)cs2)CC1	23µM*	-24	13µM*	u	-2%
CCOC(=O)C1=C(N2CCCCC2)c2cc3c(n2C1=O)CCCC3	u	0	9.2µM*	-6%	-2%
O=C(CSc1nc2ccc(Cl)cc2[nH]1)c1cccs1	-25%	36	u	-1%	-6%
CCOC(=O)c1[nH]cnc1C(=O)Nc1ccccn1	-14%	-64*	-6%	23%	-14%
Cc1ccc(C(C)C)c(OCc2nnc(SCC(=O)Nc3ncc(C)s3)n2C)c1	18µM*	13	u	5%[9.24 µM]	-2%
COc1ccc(/C=C/C(=O)c2cc(O)ccc2O)cc1	16µM*	x	16µM*	x	x
O=C(NCC(=O)N1CCOCC1)c1ccc(Br)o1	u	-6	-12%	-6%	-24%
Nn1cnnc1SCC(=O)N1CCc2ccccc2C1	11%	-2	-10%	-3%	-2%
CCCOc1nc2c(c(=O)n(C)c(=O)n2C)n1Cc1cccc2ccccc12	12µM*	-16	6.5µM*	7%	10%
COc1ccc(C2=Nc3ccccc3N(C(=O)c3cc(Cl)cc(Cl)c3)C2C(=O)NCc2ccccc2)cc1 (stereo not drawn)	u	16	u	-1%	-10%
COC(=O)[C@]1(CC(C)C)N[C@H](c2ccc(-c3ccc4c(c3)OCO4)cc2)[C@@H]2C(=O)N(C)C(=O)[C@@H]21	u	21	u	8%	21%
CSc1ccc(CN(C)C(=O)c2cc(S(=O)(=O)NCc3ccccc3)ccc2C)cc1	u	u	21µM*	u	u
CSc1nc(C)c(Cc2c(F)cccc2Cl)c(=O)[nH]1	4%	0	7%	0%	-6%
N#Cc1nc(Cl)c(Cl)c(NN)c1Cl	-1%	-54*	-15%	-13%	-20%
SMILES	TDP1 cell CPT	IL1B secr inh	TDP1 cell noCPT	HT1080 IDH1KD tx	HT1080-NT tox
Cc1ccc(C23CC4CC(CC(CC(=O)NC(C)(C)CO)(C4)C2)C3)cc1	26µM*	34	15µM*	-12%	-16%
CC(=O)NCCNc1ncnc2ccc(-c3cccc(NS(C)(=O)=O)c3)cc12	u	x	-4%	x	x
Fc1ccc(-c2ccc3nccn3c2)cc1Cl	u	2	u	-4%	14%
COc1ccc2c(c1)c(C(=O)CN(C)C)c(C)n2C	0%	x	-18%	x	x
Cc1cc(Cl)ccc1NC(=O)CN(c1ccccc1Br)S(C)(=O)=O	u	x	-29%	x	x
Cc1ccc(C)c(CNC(=O)c2sc3ncnc(N(C)C4CCCCC4)c3c2C)c1	23µM*	x	u	x	x
